Results on 14 molecules are retold here after PubChem BioAssay (NCI).

The panel holds about 83,000 compounds, 20% with a hit somewhere; the sample as a whole holds those more often.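 96-well plates, one dose, 48 hours. Percent growth reported; active if below 10.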 Calls of active or inactive are those of the source.

In this assay the test system is 786-0 renal. The assay is described as follows: NCI-60 one-dose screen, 48 h (100 = growth as untreated, 0 = no growth, -100 = all killed). The settings on record: 10 µM unless noted.
With `O=C1/C(=C/c2ccccc2)SC(=Nc2ccccc2)N1Nc1ccccc1`, the growth was -31.4% (active). As for `COc1cnc2c(c1)C(=O)c1c-2n(CCCNC(C)C)c(=O)c2cc(Cl)ccc12`, the figure is -96.3% (active); as for `CCSCC1CC(O)(c2ccccc2)C(c2ccccc2)C(c2ccc(F)cc2)O1` (centres undefined), -49.5% (active); as for `CN1C(=O)C(C2=NNC(c3ccccc3C(=O)O)C2)C(=O)N(C)C1=O` (centres undefined), 101% (inactive). As for `NC(N)=NC1CCCCC1`, the figure is 98.1% (inactive); as for `COc1ccc(C(=O)OC2C(OC3C(O)COC(O[C@H]4C[C@H]5[C@@H]6CC=C7C[C@@H](O)CC[C@]7(C)[C@H]6CC[C@]5(C)[C@H]4[C@H](C)C(=O)CCC(C)C)C3OC(C)=O)OCC(O)C2O)cc1` (some centres undefined), -41.2% (active). As for `CC(C)(C)c1ccc(OC(=O)Nc2ccccc2)cc1`, the figure is 83.8% (inactive); as for `CN1C2CCC1/C(=C\c1ccc(F)cc1)C(=O)/C2=C/c1ccc(F)cc1`, 43.8% (inactive); as for `CCCCOC(=O)c1cc(O)c(O)c(O)c1`, 79.2% (inactive). Regarding `CCOC(=O)C1OC2(CCCC2)OC1C(=O)OCC` (centres undefined), the growth is 100% (inactive). As for `O=C(Nc1cccc(-n2ccc3c(NC(=O)c4ccccc4)nccc32)c1)c1ccc(N2CCOCC2)c(C(F)(F)F)c1`, the figure is -12.3% (active).

Consider `CCN(CC)CCCC(C)Nc1c(-c2ccccc2)cnc2cc(Cl)ccc12` (centres undefined), for which the growth is 52% (inactive).

For the molecule `O=C1C=CN2C(=O)CC=CC2[C@@H]1O` (some centres undefined), the growth was 110% (inactive). As for `CC(=O)O[C@@H]1CC2C(C)(C)CCCC2(C)C2=C1C(=O)C(C(C)C)=CC2=O` (some centres undefined), the figure is 16% (inactive).
